Data: PubChem BioAssay (EPA / NIEHS)
Inconclusive results are not listed. Active and inactive are the calls of the source. How the source made its calls: active means hit-call score of the fitted dose curve at least 0.9, where 1 is the maximum; inconclusive means response in the unintended direction; inactive means score below 0.9.

Experiment: ACEA_AR_agonist_AUC_viability: ACEA Biosciences xCELLigence Real-Time Cell Analysis on Androgen Receptor Agonism for Viability (AID 2283775);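 on AC50: viability read 80 hours after compound addition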
Experimental: ACEA_AR_agonist is a cell-based, single-readout assay that uses 22Rv1, a human prostate cancer cell line, with measurements taken at 80 hours after chemical dosing in a 384-well plate, although TO5 and TO6 (mc0.srcf) used a 96-well plate. Differences in plate size can be ignored given data normalization.ACEA_AR_80hr is one of two assay component(s) measured or calculated from the ACEA_AR assay. It is designed to make measurements of real-time cell-growth kinetics, a form of growth reporter, as detected with electrical impedance signals by Real-Time Cell Electrode Sensor (RT-CES) technology.Data from the assay component ACEA_AR_AUC_viability was analyzed in the positive analysis fitting direction relative to DMSO as the negative control and baseline of activity. Using a type of growth reporter, loss-of-signal activity can be used to understand changes in the viability. Furthermore, this assay endpoint can be referred to as a secondary readout, because this assay has produced multiple assay endpoints where this one serves a viability function. To generalize the intended target to other relatable targets, this assay endpoint is annotated to the cell cycle intended target family, where the subfamily is cytotoxicity.
The xCELLigence system Multi-E-Plate stations were used to measure the time-dependent response to chemicals. Each compound was tested in an eight-point, 1:4 serial dilution series starting at a maximum final concentration of 100 uM. A maximum starting concentration of 0.5% DMSO was present in the 100 uM chemical samples and was diluted along with the test article dilution series. The screen was performed in biological duplicate using two separate, 96-well, E-Plates 96 for each dilution series (n = 2). Positive controls (MG132 and testosterone) and a negative control (assay media) were tested in quadruplicate on each testing plate. Then, 0.5% and 0.125% DMSO were tested in duplicates in each plate to serve as solvent controls for the 2 highest concentrations of testing compounds: 100 uM and 25 uM. Reference compounds were tested with 8 concentrations with 1:5 serial dilutions. All screening was carried out by ACEA Biosciences, Inc. (San Diego, CA). 22Rv1 cells purchased from ATCC were maintained in media supplemented with 10% fetal bovine serum (FBS). Before screening, 22Rv1 cells were preconditioned in assay medium. Cells were then detached and seeded in E-Plates 96 in assay medium. After overnight monitoring of growth once every hour, compounds were added to […] cells and remained in the medium until the end of the experiment. Cellular responses were then recorded once every 5 min for the first 5 h, and once every hour for an additional 100 h.

| Structure (SMILES) | AC50 | outcome |
| --- | --- | --- |
| CCCCCCCCCc1ccc(OCCO)cc1 | 9260 nM (active) | – |
| COCCOCCC[Si](C)(O[Si](C)(C)C)O[Si](C)(C)C | – | inactive |
| CC(C)(C)c1cc(Cc2cc(C(C)(C)C)c(O)c(C(C)(C)C)c2)cc(C(C)(C)C)c1O | – | inactive |
| CCOC(=O)C1CC(=O)C(=C(O)C2CC2)C(=O)C1 (stereo unspecified) | – | inactive |
| CCC(Cc1c(I)cc(I)c(N)c1I)C(=O)O (stereo unspecified) | – | inactive |
| N#Cc1ccccc1O | – | inactive |
| CCCCCCCCCCCCCC[P+](CCCC)(CCCC)CCCC | 13.8 nM (active) | – |
| CCCCCCCCn1sc(Cl)c(Cl)c1=O | 21300 nM (active) | – |
| CCc1cc(Cc2cc(CC)c(N)c(CC)c2)cc(CC)c1N | – | inactive |
| CCCCOC(=O)C(C)O (stereo unspecified) | – | inactive |
| O=C1C=CC(=O)N1c1ccccc1 | – | inactive |
| CCN=C1C=CC(=C(c2ccc(N(CC)CC)cc2)c2ccc(N(CC)CC)cc2)c2ccccc21 | – | inactive |
| Cc1ccc(O)c(-n2nc3ccccc3n2)c1 | – | inactive |
| CCCCCCCCCCCCC[N+](C)(C)Cc1ccccc1 | 2990 nM (active) | – |
| CC(C)Nc1ccc(NC(C)C)c2c1C(=O)c1ccccc1C2=O | – | inactive |
| Cc1ccc([N+](=O)[O-])c(C)c1 | – | inactive |
| CC(=O)CCC(C)C | – | inactive |
| CC(C)OC=O | – | inactive |
| CCOC(OCC)OCC | – | inactive |
| CCCCC(CC)COC(=O)c1ccc(N(C)C)cc1 (stereo unspecified) | – | inactive |
| CCN=c1cc2oc3cc(NCC)c(C)cc3c(-c3ccccc3C(=O)OCC)c-2cc1C | 13.8 nM (active) | – |
